Compounds with a hit are over-represented: about 18% of the library has one in this group of screens.
GCN5L2 inh – blocks human GCN5L2 histone acetyltransferase; Q92830; GCN5L2 HAT assay, ThioGlo1 CoA-SH fluorescence; Potency, µM (doses to about 58.9 µM), for inactives: top-dose activity change, negative = inhibition, actives largely listed as inhibitors; hit rate 0.21% among 390,000; AID 504327
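ThioGlo1-coupled HAT assay: 20nM GCN5L2, 70uM acetyl-CoA, 75uM H3(1-25) peptide, pH 7.5. Fluorescence read at 340/540nm at start and after 20 min at room temperature.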
TDP1 cell noCPT – qHTS for Inhibitors of human tyrosyl-DNA phosphodiesterase 1 (TDP1): qHTS in cells in absence of CPT; DT40 Tdp1-/- hTDP1 cells, no CPT, ATP luminescence, 48 h; Potency, µM (doses to about 46.2 µM), inactives show at the top dose activity change, negative = growth inhibition, hits mostly inhibitors; hit rate 15% among 420,000; further: nearly all actives have a fitted effect of over 55% in size
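Chicken DT40 Tdp1-/- cells complemented with human TDP1, screened without camptothecin (DMSO vehicle only), 400 cells/well. Compounds pin-transferred, cells incubated at 37 °C for at least 48 hr. Growth read as ATP-dependent luminescence (CellTiter-Glo, 30 min at RT).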
VDR inh – blocks the human vitamin D receptor | AID 504847 | P11473 | Potency, µM, inactives show max response, negative = inhibition, actives largely listed as inhibitors | hit rate 0.93% among 400,000 | VDR-SRC2-3 peptide fluorescence polarization, 2 h
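Fluorescence polarization assay of small-molecule disruption of VDR binding to coregulator peptide SRC2-3. Compounds and controls pin-transferred, then read after 2 h incubation at ambient room temperature.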
PLK1 PBD inh – PLK1 (human) polo-box domain binding inhibition. Plk1 PBD binding of FITC phosphopeptide, fluorescence polarization. Potency, µM, for the others: max response, negative = inhibition, hits mostly inhibitors. hit rate 2.8% among 360,000; further: series mostly up to about 57 µM; nearly all actives have a fitted effect of over 65% in size
TDP1 cell CPT – growth inhibition of DT40 Tdp1-/-;hTDP1 cells with camptothecin (screen for TDP1 inhibitors); chicken DT40 Tdp1-/-;hTDP1 cells + 20 nM CPT, ATP luminescence, 48 h; Potency, µM (top dose mostly 46.2 µM), for inactives: at the top dose activity change, negative = growth inhibition, usual class: inhibitors; hit rate 12% among 420,000; AID 686979; further: nearly all actives have a fitted effect of over 55% in size
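Cell growth measured by CellTiter-Glo luminescence after a minimum 48 h, 37 C compound exposure with 20 nM CPT in Tdp1-knockout DT40 cells stably expressing hTDP1, seeded 400/well; qHTS titration format.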
TDP1 block – inhibitors of human tyrosyl-DNA phosphodiesterase TDP1 | Q9NUW8 | recombinant TDP1, AlphaScreen DNA substrate cleavage | Potency, µM (series often up to 130 µM), for inactives: at the top dose activity change, negative = inhibition, most hits filed as inhibitors | hit rate 0.28% among 350,000; further: nearly all actives have a fitted effect of over 40% in size
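Signal: AlphaScreen proximity between streptavidin donor and anti-FITC acceptor beads on intact substrate. Reaction: Tdp1 1 nM, substrate 15 nM final, 5 min RT after 15 min compound preincubation.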
* hit, by the source's call; u = inconclusive; x = no result shown; [ ] = another dose, or the depositor's remark. The call rests on the fitted dose curve; in most records, active means well fitted curve in the direction sought with a large enough effect; inconclusive means small, poorly fitted or top-dose-only effect, or another doubt; inactive means no such curve, though single readings can be large; an effect the other way counts as inactive or inconclusive. On the % scale 0 is the no-effect control and ±100 the full control effect; potency means the concentration at half of the fitted maximal effect.

SMILES | GCN5L2 inh | TDP1 cell noCPT | VDR inh | PLK1 PBD inh | TDP1 cell CPT | TDP1 block
Cc1ccc(F)cc1-c1cc2nc(NCCCN(C)C)n(C)c(=O)c2s1 | x | 16µM* | x | -5% | 23µM* | x
Cc1ccc(NC(=O)CSc2ccc(-c3ccccn3)nn2)cc1 | 3% | u | 1% | 4% | u | 0%
CC(C)CC(=O)N1CCN(S(=O)(=O)c2ccc(C3CCCCC3)cc2)CC1 | 0% | 12µM* | 6% | -9% | 21µM* | 0%
CCOC(=O)C1=C(O)C(=O)N(C2CCCCC2)C1 | 1% | 3% | -6% | 2% | 15% | 1%
COc1cc2c(C#CCCO)c(-c3ccc(C#N)cc3)oc(=O)c2cc1OC | 0% | u | -15% | -4% | -20% | 2%
COc1ccc(CCNC(=S)Nc2ccccc2)cc1 | 0% | u | -4% | 1% | u | 7%
C/C(N)=C(/C#N)C(=O)CSc1ncnc2ccccc12 | -6% | u | -1% | 27µM* | u | -2%
Cc1c(NC(=O)c2cc(-c3ccc(Cl)cc3)on2)c(=O)n(-c2ccccc2)n1C | -13% | u | -18% | u | u | 1%
CC(=O)c1ccc(NC(=O)c2ccc(-c3nc(COc4ccc(C)cc4)c(C)o3)cc2)cc1 | -5% | -8% | -5% | x | -5% | 0%
COC(=O)c1c(NC(=O)c2ccc(C)o2)sc2c1CCCCC2 | -3% | u | -27% | -24% | u | x
COc1ccc(-n2c(-c3ccc(Br)cc3)c[n+]3c2CCCCC3)cc1 | 1% | 1.8µM* | 1% | -15% | 1.8µM* | 4%
O=C(Nc1ccc(S(=O)(=O)Nc2ncccn2)cc1)c1cc(=O)c2ccccc2o1 | -1% | -14% | 6% | x | -4% | 9%
Cc1c(C(=O)N2CCOCC2)sc(NC(=O)CCl)c1C#N | -7% | 12µM* | -24% | 0% | 13µM* | 4%[0.0935 µM]
O=C(N/N=C\c1c(O)ccc2ccccc12)c1ccc(S(=O)(=O)N2CCCCC2)cc1 | -5% | 3.7µM* | 7% | 77% | 3.3µM* | 8%
COc1ccc(S(=O)(=O)N2CCCC(C(=O)NCc3ccccc3)C2)cc1 (centres undefined) | 0% | -52% | 21% | -24% | 15% | x
CC1=NNC(=O)C1C(c1cccc(O)c1)C(C#N)C#N (centres undefined) | 5% | 10% | 4% | -7% | 3% | 6%
COc1cccc(/C=C/c2nc(C#N)c(NCCc3ccc(OC)c(OC)c3)o2)c1 | -2% | -87% | 8% | x | u | 7%
Cc1ccc(SCC(=O)Nc2nnc(C(C)(C)C)s2)cc1 | 8% | -27% | 4% | 21µM* | 15% | x
CC(C)[C@H](NS(=O)(=O)c1cccc(Cl)c1)C(=O)OCC(=O)NC(=O)CN1CCCC1=O | 1% | 0% | -4% | -19% | 10% | 25µM*
COc1ccc(CCC(C)NC(=O)Cc2ccc(OC)c(OC)c2)c(OC)c1 (centres undefined) | -2% | 18µM* | u | -9% | u | x
O=S(=O)(O)c1ccc(SCc2ccccc2)nc1 | x | 11% | u | 21µM* | 2% | x
COc1cccc(C(O)c2nc(-c3ccc(F)c(Cl)c3)cs2)c1 (centres undefined) | x | u | x | -9% | 16µM* | x
COC(=O)c1ccc(-c2n[nH]c(=O)c3ccccc23)cc1 | 2% | -17% | 10% | 2% | -23% | 1%[56.1 µM]
CC1=CC(=C(c2ccc(N)cc2)c2ccc(N)cc2)C=CC1=N | -15% | 3µM* | u | x | 2.7µM* | x
O=C(Nc1ccccc1)N1CC=C(c2ccccc2)CC1 | 1% | x | x | x | x | 9%
